# Compound activity from PubChem.
# An excerpt weighted towards active compounds, which were near 20% of everything screened.
# Cycloheximide cs: counter-screen for Shiga toxin inhibitors: cycloheximide protein synthesis inhibition | cell reporter, cycloheximide protein synthesis inhibition counterscreen | max response, % | hit rate 12% among 300,000; in the data active = max response mostly above about 13%, no sharp cut-off; inactive = mostly below about 14%; note: read at 38.3 µM for the half of the compounds with a filed dose; 0% is about no effect
# Pf growth 48h: P. falciparum growth inhibition at 48 hours (one generation); P. falciparum luciferase growth in erythrocytes, 48 h; Potency, µM (highest dose often 28.7 µM), for the others: top-dose activity change, negative = inhibition, usual class: inhibitors; hit rate 5.9% among 310,000; note: potency is the fitted concentration of half-maximal effect; % is set by controls: 0 for no effect and ±100 for the full control effect
#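 Compounds are pin-transferred into medium, infected erythrocytes (2% hematocrit, 0.1% parasitemia final) are added, and plates sit one parasite generation at 37 C in 5% CO2. Detection reagent is then added and luminescence measured.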
# Pf growth 96h: P. falciparum growth inhibition at 96 hour, primary screen for plastid delayed-death inhibitors; Potency, µM (series often up to 28.7 µM), for inactives: at the top dose activity change, negative = inhibition, actives largely listed as inhibitors; P. falciparum luciferase reporter growth, 96 h; hit rate 6.9% among 320,000; note: potency is the fitted concentration of half-maximal effect; % is set by controls: 0 for no effect and ±100 for the full control effect
#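 Parasite growth measured via integrated firefly luciferase reporter in P. falciparum. Infected erythrocytes at 2% hematocrit, 0.05% parasitemia final were treated 96 hours at 37 C under 5% CO2, and luminescence was read.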
# HCMV antiviral: human cytomegalovirus inhibition; HFF cells, HCMV-luciferase reporter, 72 h; active compounds read low; activity change, negative = inhibition, % at 57.5 µM; hit rate 4.5% among 410,000; AID 1259415; in the data active = activity change below about -60%; inconclusive = no clear call, values can overlap the other calls; inactive = above about -39%; note: % is set by controls: 0 for no effect and ±100 for the full control effect
#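 Cell-based, HFFs, 1000 cells/well, 16 h 37C; cpds in DMSO + HCMV-luc, MOI 1 PFU/cell; 72 h 37C; OneGlo luminescence after 5 min RT; norm. to buffer vs Salinomycin 10uM.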
# Shiga toxin inh: blocks Shiga toxin action in Vero cells. Vero cells, Shiga toxin protein synthesis inhibition reporter. inhibition, % at 38.7 µM. hit rate 9.2% among 290,000. AID 2315; in the data active = inhibition mostly above about 28%, no sharp cut-off; inactive = mostly below about 43%; note: 0% is about no effect
# * hit, by the source's call; ? = inconclusive; / = not tested or not shown; [ ] = another dose, or the depositor's remark. Unless noted, calls come from the whole dose curve; as a rule, active = well fitted inhibition curve with a large enough effect; inconclusive = small, poorly fitted or top-dose-only effect, or another doubt; inactive = no such curve, though single readings can be large or run the other way.
SMILES,Cycloheximide cs,Pf growth 48h,Pf growth 96h,HCMV antiviral,Shiga toxin inh
COc1cc2nc(Nc3ccc(F)cc3)nc(N)c2cc1OC,17*,0.52µM*,27%,65,9
Cc1cc(C)c(NC(=S)N(CCN(C)C)Cc2cccs2)c(C)c1,5,-27%,3.3µM*,-15,-9
N#Cc1ccccc1N/C=C/C(=O)c1ccc(Cl)cc1,/,/,/,82,/
O=C(CCS(=O)(=O)c1ccccc1)Nc1cccc(-c2nc3ccccc3s2)c1,57*,42%,-11%,34,79*
Cc1nc2ccc(NC(=O)C3CCN(S(=O)(=O)c4cccs4)CC3)cc2s1,2,?,9.3µM*,-23,18
COc1ccc(CCC(C)NCC2CCCCC2)cc1 (centres undefined),0,?,13µM*,-11,-15
Oc1ccc(N2CCN(c3nnnn3-c3ccccc3)CC2)cc1,6,-16%,?,-63*,-7
O=C(N/N=C/c1ccco1)c1ccc(Br)o1,25*,8%,51%,-23,67*
O=C(Nn1cc(C(=O)Nc2ccccc2F)c2ccccc2c1=O)c1cnccn1,-6,4.1µM*,?,-16,-6
Cc1ccc(F)cc1C(=O)Nc1ccn2ccnc2n1,/,/,/,2,/
O=C(CSc1ccsc1[N+](=O)[O-])N1CCCCCC1,18,4%,-4%,-72*,88
CCOC(=O)C1CCCN(C2=NC(=O)/C(=C/c3ccc(OC)cc3OC)S2)C1 (centres undefined),-3,6.6µM*,17%,-8,-7
CN(C)c1nc2ccc(OCCN3CCCCC3)cc2s1,42*,67%,47%,166,57
CN(C)C(CNC(=O)C1CCN(S(=O)(=O)c2cc(Cl)ccc2Cl)CC1)Cc1ccccc1 (centres undefined),/,/,/,-26,/
COc1ccc(NC(=S)N2CCC(c3ccccc3)C2)cc1 (centres undefined),40*,0%[0.00184 µM],10%,5,84*
Nc1nc2n(c1C(=O)c1ccccc1)CCC2,-3,14%,/,-14,26
Cc1c(C(=O)N(C)Cc2ccc(F)cc2)sc(=O)n1Cc1ccccc1C#N,/,/,/,-19,/
O=C(NCCc1ccccc1C(F)(F)F)C1CCC(=O)N(CCCN2CCCC2=O)C1 (centres undefined),2,-18%,9.3µM*,28,14
O=C(NCCc1ccc(Cl)cc1)c1ccc(Cn2c(=O)[nH]c3ccccc3c2=O)cc1,/,?,?,24,/
CCOc1ccc(-c2ccc(SCc3ccccn3)nn2)cc1,40*,34%,-31%,-21,59*
CCN(CC)c1nn2c(=O)c(C(=O)NCc3ccc(F)cc3)cnc2s1,/,/,/,10,/
Cc1cc2c(cc1S(=O)(=O)N1CCC(C(N)=O)CC1)OCC(=O)N2,/,/,/,0,/
CCN(CC)CCC(c1cc(OC)c(OC)c(OC)c1)c1c(O)cc(OC)cc1OC (centres undefined),-4,3.3µM*,2.9µM*,-5,16
CCOC(=O)[C@]12Cc3cc(OC)ccc3[C@H]1N(Cc1ccccc1)C(=O)c1cc(OC)ccc12,/,/,/,6,/
CC(C)(C)C(=O)NC(=S)NNC(=O)C(c1ccccc1)c1ccccc1,3,13µM*,?,/,-4
SMILES,Cycloheximide cs,Pf growth 48h,Pf growth 96h,HCMV antiviral,Shiga toxin inh
CC(=O)OC1OCCOC1NC(=S)Nc1cccc(C(F)(F)F)c1 (centres undefined),19*,22%,23%,-32,66*
Cc1cc(/C=N/NC(=O)C(=O)NCc2ccccn2)c(C)n1-c1ccccc1,28*,29%,18%,-27,46*
C=CCN(C)NC(=S)Nc1ccccc1,-2,-4%,1%,7,-12
COC(=O)C1=C(C)N(C)C(=NCc2cc(OC)c(OC)c(OC)c2)NC1c1cccc(Cl)c1 (centres undefined),/,/,/,-6,/
O=C1CC(c2ccccc2)CC(=O)C1CS(=O)(=O)c1ccccc1 (centres undefined),-2,-1%,19%,4,-9
CS(=O)(=O)N1CCN(c2ccccc2NC(=O)c2ccc([N+](=O)[O-])o2)CC1,-2,?,11%,-83*,-3
COc1ccc(C(=O)N/N=C/c2sc(N3CCOCC3)nc2-c2ccccc2)cc1OC,-2,?,?,35,-17
C/C(=N\NC(=O)c1cccc(S(=O)(=O)N2CCOCC2)c1)c1ccc(O)cc1,/,-20%,0.59µM*,-11,/
Cc1ccc(OCCN2CCN(c3ncnc4sc(C)c(C)c34)CC2)cc1,1,/,?,-99*,-8
CCC(Oc1ccccc1-c1nnc(-c2ccccc2)o1)C(=O)Nc1ccc(C(C)=O)cc1 (centres undefined),/,/,/,15,/
C#CCNC(=O)C1=C[C@H](C2CCCCC2)C[C@H](OCc2ccc(CO)cc2)O1,14*,?,-21%,21,52*
COc1ccc(C(C)=O)cc1Cn1c(C)c(C(=O)NCc2ccc(C(C)C)cc2)sc1=O,/,/,/,3,/
Cc1cc(=O)c(C(=O)Nc2cccc(C(=O)NC3CC3)c2)nn1-c1ccccc1Cl,/,?,7.4µM*,5,/
CN(C(=O)CSc1nc2ccc(NC(=O)c3ccccc3F)cc2s1)c1ccccc1,/,/,/,13,/
Cc1cc(SCC#N)n2nc(C)c(-c3ccc(Cl)cc3)c2n1,-1,?,/,?,-23
Cc1ccc(NCc2nc3ccccc3n2CCOc2ccccc2)cc1,76*,-41%,?,25,121*
COc1cc(-c2nc3nc(C)cc(C)n3c2Nc2ccc(Cl)cc2)ccc1O,/,/,/,136,/
CN1CCc2c(c3ccccc3n2Cc2ccccc2)C1,-2,-7%[12.8 µM],?,-38,-4
Cc1ccc(-c2nc3c(c(SCC(=O)N4CCOCC4)n2)Cc2c(CO)cnc(C)c2O3)cc1,7,7.4µM*,-14%,-28,-1
Cc1cccc(C)c1OCC(=O)Nc1nc(-c2ccc(Br)cc2)ns1,/,/,/,53,/
COc1ccc(CN2C(=S)NC(C)(C)CC2(C)O)cc1 (centres undefined),-3,-5%,-11%,-33,-3
C#CCOCCOCCOCCNc1nc(N2CCN(C(=O)[C@H]([C@@H](C)CC)n3cc([C@@H](N)CO)nn3)CC2)nc(N2CCN(C(=O)[C@H](Cc3cc4ccccc4[nH]3)n3cc([C@@H](N)Cc4ccc(O)cc4)nn3)CC2)n1,-4,-100%,2.9µM*,/,14
COc1cc(NC(=O)c2cc(CC(C)C)on2)c(OC)cc1Cl,-2,?,40%,38,9
COC(=O)c1c(SC)nc2ccccc2c1OCc1ccc(C)cc1C,/,/,/,-16,/
O=C(COc1ccc(Cl)cc1Br)N1CCN(c2ccccc2)CC1,-3,-2%,3.7µM*,-28,-7
SMILES,Cycloheximide cs,Pf growth 48h,Pf growth 96h,HCMV antiviral,Shiga toxin inh
CCCn1c(=N)n(CC(O)c2ccc(C)cc2)c2ccccc21 (centres undefined),-1,5.2µM*,4.1µM*,-21,31
COc1ccccc1N(CC(=O)Nc1ccccc1C(F)(F)F)S(=O)(=O)c1ccc(C)cc1,/,/,/,-13,/
CCOC(=O)[C@]12CCCC=C1N(Cc1ccco1)C(=O)[C@H](CC(=O)N1CCCCC1)C2,/,/,/,-9,/
O=C(Nc1ccccc1)c1cc(S(=O)(=O)N2CCCCC2)ccc1N1CCOCC1,/,?,?,-11,/
CCOC(=O)C1(CCCc2ccccc2)CCN(Cc2ccn[nH]2)CC1,-3,?,347%,-21,-9
CCn1ncc2c(=O)c(C(=O)c3ccccc3)c[nH]c21,/,/,/,3,/
